Bioassay records (PubChem BioAssay)
Compounds with a hit are over-represented: about 5% of the library has one in this group of screens.
AHR activator = AHR activators, primary screen, cell-based, luminescence, luciferase reporter, human; AHR-responsive luciferase reporter cells; activation, % at 5 µM; actives 2.5% (n = 320,000); in the data active = activation above about 47%;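 note: 0% = vehicle wells and 100% = reference agonist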
SENP8 block-1 = SENP8 protease inhibitors, primary screen, biochemical, luminescence; Sentrin-specific protease 8 (Homo sapiens), Q96LD8; purified SENP8, Z-RLRGG-aminoluciferin cleavage; inhibition, % at 10 µM; actives 1.2% (n = 330,000); AID 2540, 2010; in the data active = inhibition above about 50%
Target sequence (Q96LD8 whole entry, looked up): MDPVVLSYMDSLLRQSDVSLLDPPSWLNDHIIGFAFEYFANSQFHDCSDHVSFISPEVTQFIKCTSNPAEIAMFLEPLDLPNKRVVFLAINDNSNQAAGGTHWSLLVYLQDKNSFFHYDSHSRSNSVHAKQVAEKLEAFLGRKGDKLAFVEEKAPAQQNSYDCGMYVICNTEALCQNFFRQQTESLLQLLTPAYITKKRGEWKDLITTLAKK
SENP7 inh = SENP7 protease inhibitors, primary screen, biochemical, luminescence, uHTS | recombinant SENP7, Z-RLRGG-aminoluciferin luminescence, 40 min | inhibition, % at 5 µM | AID 434973, 2010 | Sentrin-specific protease 7 (Homo sapiens), Q9BQF6 | actives 1.5% (n = 330,000);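 active = inhibition above about 50% at the single test dose, limit read from the data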;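 note: plate controls were DMSO with enzyme for no effect and no enzyme buffer wells for full effect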
EBI2 block = EBI2 receptor antagonists, beta-arrestin recruitment, primary screen, cell-based, luminescence, 7a,25-OHC stimulation, uHTS. G-protein coupled receptor 183 (Homo sapiens), P32249. 7a,25-OHC stimulated. inhibition, % at 5 µM. actives 0.81% (n = 360,000). AID 651636, 2012; in the data active = inhibition above about 38%;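 note: enzyme fragment complementation signal reports receptor beta-arrestin coupling in cells; 0% = agonist plus DMSO wells and 100% = wells without agonist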
Target sequence (P32249 whole entry, looked up, the tested form may be a part): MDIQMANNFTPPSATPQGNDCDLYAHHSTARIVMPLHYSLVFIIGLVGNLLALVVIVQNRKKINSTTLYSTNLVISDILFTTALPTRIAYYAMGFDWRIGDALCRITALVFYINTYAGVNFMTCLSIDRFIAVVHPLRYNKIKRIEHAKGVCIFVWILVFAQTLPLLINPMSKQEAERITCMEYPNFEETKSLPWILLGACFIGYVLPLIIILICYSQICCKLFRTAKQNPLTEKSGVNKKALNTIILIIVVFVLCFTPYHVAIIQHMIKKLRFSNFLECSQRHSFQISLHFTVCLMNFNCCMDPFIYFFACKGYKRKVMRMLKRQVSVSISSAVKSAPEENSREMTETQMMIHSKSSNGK
SENP6 inh = SENP6 protease inhibitors, primary screen, biochemical, luminescence, uHTS; Recombinant SENP6 catalytic domain, aminoluciferin luminescence; inhibition, % at 10 µM; actives 1.8% (n = 330,000); AID 2599, 2010;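 active = inhibition above about 50% at the single tested dose, limit read from the data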;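 note: plate controls were DMSO wells with enzyme for no effect and DMSO wells lacking enzyme for full effect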
SENP8 block-2 = human SENP8 protease inhibitors, primary screen, biochemical, fluorescence, Nedd8 protein substrate, uHTS; recombinant SENP8; actives 0.64% (n = 360,000); Sentrin-specific protease 8 (Homo sapiens), Q96LD8; inhibition, % at 20 µM; in the data active = inhibition mostly above about 40%, no sharp cut-off; inactive = mostly below about 27%
SENP8 confirm = SENP8 protease inhibitors, retest, confirmation, biochemical, luminescence, single concentration. actives 40% (n = 6,200). AID 488912, 2010. Recombinant SENP8, Z-RLRGG-aminoluciferin luminescence, 60 min. inhibition, % at 12.5 µM. shares compounds with SENP7 inh;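 active = mean inhibition across replicates above about 50%, limit read from the data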
SENP6 confirm = SENP6 protease inhibitors, confirmation, biochemical, luminescence, single concentration | actives 58% (n = 6,200) | shares compounds with SENP7 inh | inhibition, % at 12.5 µM | recombinant SENP6, Z-RLRGG-aminoluciferin luminescence
SENP7 confirm = SENP7 protease inhibitors, retest, confirmation, biochemical, luminescence, single concentration; shares compounds with SENP7 inh; recombinant SENP7, Z-RLRGG-aminoluciferin luminescence, 40 min; inhibition, % at 12.5 µM; actives 69% (n = 6,200); AID 488917, 2010
Casp3 select = caspase-3 protease inhibitors, confirmation, selectivity assay for SENP inhibitor project, biochemical, single concentration; shares compounds with SENP7 inh; purified caspase-3, Z-DEVD-aminoluciferin luminescence, 60 min; inhibition, % at 12.5 µM; actives 60% (n = 6,200);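 active = mean inhibition above about 50%, limit read from the data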;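 note: plate controls were enzyme with DMSO for no effect and wells without caspase-3 for full effect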
SENP luc ctr = luminescence interference (SENP counter-screen); shares compounds with SENP7 inh; Pre-incubated SENP8/Z-RLRGG-aminoluciferin, luciferase luminescence interference; inhibition, % at 12.5 µM; actives 39% (n = 6,200); AID 488919;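 active = mean inhibition above about 50% when retested at one dose, limit read from the data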;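 note: plate controls were DMSO wells with completed reaction for no effect and substrate without enzyme for full effect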
The depositor's hits bear a star.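 Rule for the calls, unless noted: active = mean inhibition above about 50% in the one-dose retest (limit read from the data); inactive = the rest.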

Results for CCOP(=O)(C#CC(C)(C)C)C(O)(c1ccccc1)C(F)(F)F (configuration not stated) ?
AHR activator: -1; SENP8 block-1: -6; SENP7 inh: 3; EBI2 block: 3; SENP6 inh: -11; SENP8 block-2: 20

What do the screens show for `CCOC(=O)c1cccc(NC(=O)c2c(O)[nH]c(=O)[nH]c2=O)c1`?
AHR activator: 1; SENP8 block-1: 27; SENP7 inh: 51*; EBI2 block: 2; SENP6 inh: 58*; SENP8 block-2: 7; SENP8 confirm: 48; SENP6 confirm: 41; SENP7 confirm: 81*; Casp3 select: 73*; SENP luc ctr: 45

How did O=C(O)c1cccc2c1NC(c1cccc([N+](=O)[O-])c1)C1CC(Sc3ccccc3[N+](=O)[O-])C(Cl)C21 (configuration not stated) do in these assays?
SENP8 block-1: 8; SENP7 inh: 3; EBI2 block: 5; SENP6 inh: 16; SENP8 block-2: 31

How did COc1ccc(OC)c(N2C(=O)NC(=O)/C(=C\c3ccc([N+](=O)[O-])s3)C2=O)c1 do in these assays?
AHR activator: 2; SENP8 block-1: 10; SENP7 inh: 0; EBI2 block: -5; SENP6 inh: 51*; SENP8 block-2: 48*; SENP8 confirm: 14; SENP6 confirm: 33; SENP7 confirm: 14; Casp3 select: 6; SENP luc ctr: 4

What do the screens show for `CCC(C)NC(=O)c1c(N)n(Cc2ccc3c(c2)OCO3)c2nc3ccccc3nc12` (configuration not stated)?
AHR activator: 15; SENP8 block-1: 92*; SENP7 inh: 68*; EBI2 block: 24; SENP6 inh: 90*; SENP8 block-2: inactive; SENP8 confirm: 2; SENP6 confirm: 11; SENP7 confirm: 11; Casp3 select: -3; SENP luc ctr: 3

How did CC(C)(C)n1cc(C(=O)c2ccc3ccccc3c2O)cn1 do in these assays?
AHR activator: -4; SENP8 block-1: 57*; SENP7 inh: 68*; EBI2 block: -3; SENP6 inh: -33; SENP8 block-2: 9; SENP8 confirm: 18; SENP6 confirm: 15; SENP7 confirm: 2; Casp3 select: 11; SENP luc ctr: 14

What do the screens show for `Cc1ccccc1-n1c(O)c(/C=C2/C(c3ccccc3)=Nc3ccccc32)c(=O)[nH]c1=O`?
AHR activator: 33; SENP8 block-1: 5; SENP7 inh: 5; EBI2 block: 7; SENP6 inh: 3; SENP8 block-2: -48

What do the screens show for `O=c1[nH]c(=S)n(C2CC2)c(O)c1/C=N/Nc1ccccc1`?
AHR activator: 21; SENP8 block-1: 1; SENP7 inh: 1; EBI2 block: 2; SENP6 inh: 30; SENP8 block-2: 12

How did CCCCCSc1cc(OC)c(CCN(C)C)cc1OC do in these assays?
AHR activator: 13; SENP8 block-1: 3; SENP7 inh: 0; EBI2 block: 1; SENP6 inh: 53*; SENP8 block-2: 21; SENP8 confirm: 10; SENP6 confirm: 5; SENP7 confirm: 8; Casp3 select: 4; SENP luc ctr: 4

Results for Oc1cc(O)cc(/C=C/c2ccc(O)cc2O)c1 ?
AHR activator: 5; SENP8 block-1: 46; SENP7 inh: 40; EBI2 block: -9; SENP6 inh: 70*; SENP8 block-2: -499; SENP8 confirm: 62*; SENP6 confirm: 62*; SENP7 confirm: 87*; Casp3 select: 59*; SENP luc ctr: 77*

Results for COC(=O)C[C@]1(C(=O)OC)CN(C#N)N(c2ccc(Cl)cc2)C12c1ccccc1-c1ccccc12 ?
AHR activator: -7; SENP8 block-1: -2; SENP7 inh: 2; EBI2 block: 24; SENP6 inh: -15; SENP8 block-2: 20

Results for CNC(=O)Oc1ccc(-c2cn3cc(Cl)ccc3n2)cc1 ?
AHR activator: -7; SENP8 block-1: 64*; SENP7 inh: 67*; EBI2 block: -4; SENP6 inh: 78*; SENP8 block-2: -333; SENP8 confirm: 37; SENP6 confirm: 37; SENP7 confirm: 75*; Casp3 select: 72*; SENP luc ctr: 21

Results for CN(C)C(=O)Oc1ccc(OCc2nc3ccccc3[nH]2)cc1 ?
AHR activator: -1; SENP8 block-1: -6; SENP7 inh: 95*; EBI2 block: -11; SENP6 inh: 91*; SENP8 block-2: 14; SENP8 confirm: 94*; SENP6 confirm: 94*; SENP7 confirm: 100*; Casp3 select: 96*; SENP luc ctr: 93*

What do the screens show for `Nc1c2c(nc3sc4c(c13)CCCCC4)CCCC2`?
AHR activator: 14; SENP8 block-1: 35; SENP7 inh: 19; EBI2 block: 6; SENP6 inh: 54*; SENP8 block-2: 13; SENP8 confirm: 42; SENP6 confirm: 34; SENP7 confirm: 67*; Casp3 select: 46; SENP luc ctr: 17

Results for COc1ccc(N2CCN(C(CNC(=O)Oc3ccccc3)c3cccnc3)CC2)cc1 (configuration not stated) ?
AHR activator: 0; SENP8 block-1: 1; SENP7 inh: 71*; EBI2 block: 3; SENP6 inh: 8; SENP8 block-2: 7; SENP8 confirm: -12; SENP6 confirm: -2; SENP7 confirm: -7; Casp3 select: 2; SENP luc ctr: 3
